Assay [1] can be described thus: TOX21_p53_BLA_p2_viability: Viability Assessment in the Tox21 HCT-116 p53 Agonism Beta-lactamase Assay, Phase 2 (AID 2283591).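 Also: compound exposure lasted 16 h at 37 °C; actives lower the ATP signal meaning cytotoxicity.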 The essentials:
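Cytotoxicity readout: CellTiter-Glo ATP luminescence, 30 min at room temperature, after the beta-lactamase read. Cells were HCT116 exposed 16 h at 37C to compounds pin-transferred at 217-fold dilution from DMSO stocks.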

The target in assay [2] is Cellular tumor antigen p53 (Homo sapiens) (UniProt P04637). Put plainly: TOX21_p53_BLA_p2_ratio: Tox21 HCT-116 p53 Agonism Beta-lactamase Assay, Ratio, Phase 2 (AID 2283592). The essentials:
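HCT116 cells carrying a p53-responsive beta-lactamase reporter were plated, incubated 5 h at 37C, then dosed with compounds in DMSO (217-fold dilution) for 16 h. CCF4-AM substrate was added for 2 h at room temperature; the 460/530 nm emission ratio gave gain-of-signal activity relative to DMSO.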

A short description of assay [3]: TOX21_p53_BLA_p3_viability: Viability Assessment in the Tox21 HCT-116 p53 Agonism Beta-lactamase Assay, Phase 3 (AID 2283593).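 Also: cells exposed to compound for 16 h before reading.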 The essentials: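 Cellular ATP was quantified by CellTiter-Glo luminescence, read after 30 min at room temperature. Beforehand, HCT116 cells (4000/well) received compound 5 h post-seeding, 217-fold diluted from DMSO, then incubated 16 h at 37C.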

Assay [4] deals with Cellular tumor antigen p53 (Homo sapiens) (UniProt P04637). Briefly: TOX21_p53_BLA_p3_ratio: Tox21 HCT-116 p53 Agonism Beta-lactamase Assay, Ratio, Phase 3 (AID 2283596). The essentials:
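HCT116 p53-bla cells (4000/well) given compound in DMSO (217-fold dilution) after 5 h, incubated 16 h at 37C. CCF4-AM substrate 2 h at room temperature; 460/530 nm emission ratio, gain fitted against DMSO.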

Assay [5] is described as follows: TOX21_p53_BLA_p4_viability: Viability Assessment in the Tox21 HCT-116 p53 Agonism Beta-lactamase Assay, Phase 4 (AID 2283597).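 Also: hits lower the luminescence signal meaning cytotoxicity.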 In short, it runs like this:
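HCT116 p53-bla cells (4000/well) rested 5 h at 37C, then received compounds in DMSO (217-fold dilution) for 16 h at 37C, 5% CO2. CellTiter-Glo was added after the CCF4-AM read, and luminescence was read after 30 min at room temperature.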

Assay [6] concerns the target Cellular tumor antigen p53 (Homo sapiens) (UniProt P04637). Briefly: TOX21_p53_BLA_p5_ratio: Tox21 HCT-116 p53 Agonism Beta-lactamase Assay, Ratio, Phase 5 (AID 2283599). In short, it runs like this:
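Beta-lactamase reporter ratio (blue 460 nm over green 530 nm, 405 nm excitation) after 2 h CCF4-AM loading, in HCT-116 cells exposed 16 h at 37 C to compounds pinned at 217-fold dilution. Increases relative to DMSO baseline scored.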

Assay [7] can be described thus: TOX21_p53_BLA_p5_viability: Viability Assessment in the Tox21 HCT-116 p53 Agonism Beta-lactamase Assay, Phase 5 (AID 2283600). The essentials:
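Cells were plated at 4000/well, rested 5 h at 37C, then given compounds in DMSO (217-fold dilution) for 16 h at 37C, 5% CO2. Following the CCF4-AM beta-lactamase read, CellTiter-Glo was added and luminescence was read after 30 min at room temperature.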

The target in assay [8] is Cellular tumor antigen p53 (Homo sapiens) (UniProt P04637). Put plainly: TOX21_p53_BLA_p4_ratio: Tox21 HCT-116 p53 Agonism Beta-lactamase Assay, Ratio, Phase 4 (AID 2283601). In short, it runs like this:
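Signal is the blue/green (460nm/530nm) ratio of cleaved versus uncleaved CCF4-AM substrate, read after 2 h substrate loading. Cells were HCT116 carrying the p53-responsive beta-lactamase reporter, dosed 16 h at 37C, 5% CO2; CellTiter-Glo measured in parallel.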

Structures are written as SMILES. Records with an inconclusive call do not appear. The source made the active and inactive calls. The calls were made as follows: active = hit-call score of the fitted dose curve at least 0.9, where 1 is the maximum; inconclusive = response in the unintended direction; inactive = score below 0.9.

Chain of Cellular tumor antigen p53 (Homo sapiens) (P04637 whole entry, looked up): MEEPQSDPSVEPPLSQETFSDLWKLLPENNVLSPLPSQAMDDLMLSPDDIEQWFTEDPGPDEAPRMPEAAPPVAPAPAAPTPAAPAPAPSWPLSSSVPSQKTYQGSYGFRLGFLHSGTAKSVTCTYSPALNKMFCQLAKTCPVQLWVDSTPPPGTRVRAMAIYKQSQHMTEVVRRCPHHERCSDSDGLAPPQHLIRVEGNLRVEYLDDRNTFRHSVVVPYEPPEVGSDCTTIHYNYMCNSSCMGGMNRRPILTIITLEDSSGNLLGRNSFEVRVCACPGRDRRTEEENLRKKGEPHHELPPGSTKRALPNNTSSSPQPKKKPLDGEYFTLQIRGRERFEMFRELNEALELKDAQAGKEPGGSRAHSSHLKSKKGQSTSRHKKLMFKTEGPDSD

Turning to `O=C(Nc1ccc(Cl)cc1)Nc1ccc(Cl)c(C(F)(F)F)c1`, the concentration at half-maximal activity (AC50) in assay [1] is 32.8 µM (active); in assay [2], 5.23 µM (active); in assay [4] it was 11.2 µM (active); in assay [5], 33.1 µM (active); in assay [6], 19.5 µM (active); in assay [7], 39.6 µM (active). In assay [8], the concentration at half-maximal activity (AC50) was 6.95 µM (active). Moreover, the compound was classed as inactive in assay [3].
`COc1cc2c(cc1OC)C(=O)C(CC1CCN(Cc3ccccc3)CC1)C2` (stereo unspecified): the call in assay [1], in assay [2], in assay [3], in assay [4], in assay [5] and in assay [6] was inactive. Further, the compound was called inactive in assay [7] and in assay [8].
For the compound `C=C1CC[C@H](O)C/C1=C/C=C1\CCC[C@]2(C)[C@@H]([C@H](C)CCCC(C)(C)O)CC[C@@H]12`, the AC50 is 12.8 µM (active) in assay [1]; 19.2 µM (active) in assay [2]; 13.7 µM (active) in assay [3]; 27.6 µM (active) in assay [4]; 12.8 µM (active) in assay [5]; 23.2 µM (active) in assay [6]. For the same compound, the AC50 in assay [7] is 13.1 µM (active); in assay [8] it was 18.6 µM (active).
Turning to `C=C(Nc1ccc(OCC)cc1)Nc1ccc(OCC)cc1`, the compound was classed as inactive in assay [1], in assay [2], in assay [3], in assay [4], in assay [5] and in assay [6]. The outcome in assay [7] and in assay [8] was inactive.
Turning to `CN(C/C=C/c1ccccc1)Cc1cccc2ccccc12`, the call in assay [1], in assay [2], in assay [3], in assay [4], in assay [5] and in assay [6] was inactive. The compound was called inactive in assay [7] and in assay [8].
For `Cc1cccc(N(C)C(=S)Oc2ccc3c(c2)CCC3)c1`, the result in assay [1], in assay [2], in assay [3], in assay [4], in assay [5] and in assay [6] was inactive. For the same compound, the compound was classed as inactive in assay [7] and in assay [8].
Turning to `Clc1ccc(COC(Cn2ccnc2)c2ccc(Cl)cc2Cl)c(Cl)c1` (stereo unspecified), the compound was called inactive in assay [1], in assay [3], in assay [4], in assay [5], in assay [6] and in assay [7]. The result in assay [8] was inactive. Also, the AC50 in assay [2] is 17.3 µM (active).
`O=C(Nc1ccc(S(=O)(=O)N2CCOCC2)cc1)c1cc(Cl)ccc1NS(=O)(=O)c1ccc(Cl)s1`: the compound was classed as inactive in assay [1], in assay [2], in assay [3], in assay [4] and in assay [7]. The AC50 in assay [5] was 22 µM (active); in assay [6] it was 21.7 µM (active); in assay [8] it was 36.5 µM (active).
Regarding `CCC(CC)(CC(=O)Nc1cccc(/C=C/c2nc(C3CCC3)cs2)c1)C(=O)O`, the result in assay [1], in assay [2], in assay [3], in assay [4], in assay [5] and in assay [6] was inactive. Moreover, the call in assay [7] and in assay [8] was inactive.
For the compound `O=C(O)c1cc(Cl)cc(Cl)c1`, the compound was called inactive in assay [1], in assay [2], in assay [3], in assay [4], in assay [5] and in assay [6]. In addition, the compound was called inactive in assay [7] and in assay [8].
Turning to `CCCCN(CCCC)c1ccc(C(=O)c2ccccc2C(=O)O)c(O)c1`, the concentration at half-maximal activity (AC50) in assay [1] was 17.2 µM (active); in assay [3] it was 23.1 µM (active); in assay [4], 39.8 µM (active); in assay [5], 21.2 µM (active); in assay [6], 52.2 µM (active); in assay [7] it was 20.3 µM (active). Moreover, the concentration at half-maximal activity (AC50) in assay [8] is 45.5 µM (active). For the same compound, the result in assay [2] was inactive.
In the case of `O=c1c(-c2ccccc2)c1-c1ccccc1`, the call in assay [1], in assay [3], in assay [5], in assay [6], in assay [7] and in assay [8] was inactive. In addition, the figures for the half-maximal activity concentration (AC50) in assay [2] and in assay [4] were 23.8 µM (active) and 22.2 µM (active), respectively.
As for `Oc1c(Cl)cc(Cl)c2cccnc12`, the result in assay [1], in assay [3] and in assay [7] was inactive. Also, the AC50 is 7.4 µM (active) in assay [2]; 7.23 µM (active) in assay [4]; 7.77 µM (active) in assay [5]; 7.4 µM (active) in assay [6]; 6.25 µM (active) in assay [8].
On to `CCCCCCCC/C=C\CCCCCCCC(=O)N(CCO)CCO`, for which the call in assay [1], in assay [2], in assay [3], in assay [4], in assay [5] and in assay [6] was inactive. In addition, the compound was called inactive in assay [7] and in assay [8].
In the case of `O=C(N/N=C/c1ccccc1O)c1ccncc1`, the compound was classed as inactive in assay [1], in assay [2], in assay [3], in assay [4], in assay [6] and in assay [7]. In assay [8], the outcome was inactive. Also, in assay [5], the AC50 is 8.16 µM (active).
For the compound `Cc1ccccn1`, the compound was classed as inactive in assay [1], in assay [2], in assay [3], in assay [4], in assay [5] and in assay [6]. Also, the outcome in assay [7] and in assay [8] was inactive.
For `CC(C)(O)c1ccccc1CC[C@@H](SCC1(CC(=O)O)CC1)c1cccc(/C=C/c2ccc3ccc(Cl)cc3n2)c1`, the AC50 was 18.2 µM (active) in assay [1]; 19.4 µM (active) in assay [3]; 33.8 µM (active) in assay [4]; 15.1 µM (active) in assay [5]; 17.6 µM (active) in assay [6]; 14.5 µM (active) in assay [7]. The concentration at half-maximal activity (AC50) in assay [8] is 18.8 µM (active). The outcome in assay [2] was inactive.
Turning to `OCCN1CCN(CC/C=C2/c3ccccc3Sc3ccc(C(F)(F)F)cc32)CC1`, the compound was called inactive in assay [1], in assay [2], in assay [3], in assay [4], in assay [6] and in assay [7]. Also, in assay [8], the result was inactive. In addition, in assay [5], the half-maximal activity concentration (AC50) was 36.3 µM (active).
In the case of `C(=C\c1ccccc1)/CN1CCN(C(c2ccccc2)c2ccccc2)CC1`, the call in assay [1], in assay [2], in assay [3], in assay [4], in assay [5] and in assay [6] was inactive. In addition, the compound was called inactive in assay [7] and in assay [8].
Take `O=S(=O)(O)CC(S)CS` (stereo unspecified): the result in assay [1], in assay [2], in assay [3], in assay [4], in assay [5] and in assay [6] was inactive. Also, the compound was classed as inactive in assay [7] and in assay [8].
For the compound `CCCCCCCCCCCCOCCOCCOCCOCCOCCOCCOCCOCCOCCO`, the concentration at half-maximal activity (AC50) in assay [1] is 31.5 µM (active); in assay [2], 13.5 µM (active); in assay [3] it was 27 µM (active); in assay [4] it was 19.7 µM (active); in assay [5] it was 20 µM (active); in assay [6], 36.9 µM (active). Further, the AC50 is 23 µM (active) in assay [7] and 37.7 µM (active) in assay [8].
`CCCCCCCCCCCCCCCCOCCOCCOCCOCCOCCOCCOCCOCCOCCOCCOCCOCCOCCOCCOCCOCCOCCOCCOCCOCCO`: the AC50 was 30.1 µM (active) in assay [1]; 29.5 µM (active) in assay [2]; 6.03 µM (active) in assay [3]; 11.7 µM (active) in assay [4]; 34.5 µM (active) in assay [5]; 41.4 µM (active) in assay [6]. For the same compound, the concentration at half-maximal activity (AC50) in assay [7] was 33.3 µM (active); in assay [8], 43.5 µM (active).

For the origin of these results see PubChem BioAssay (EPA / NIEHS).
